# Source: PubChem BioAssay (EPA / NIEHS)
# Records with an inconclusive call do not appear. Active and inactive are the calls of the source. The calls were made as follows: active = hit-call score of the fitted dose curve at least 0.9, where 1 is the maximum; inconclusive = response in the unintended direction; inactive = score below 0.9.
# Biological target: Hepatocyte nuclear factor 4-alpha (Homo sapiens) (UniProt P41235)
# Test: ATG_HNF4a_TRANS: Attagene TRANS-FACTORIAL HepG2 Assay for human Hepatocyte Nuclear Factor 4 alpha (HNF4a) (AID 2282982)
# Settings: HepG2 HNF4a transactivation reporter, mRNA readout
# In short: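 Transient MRTU transfection of HepG2, 24 h dosing. Readout: reporter mRNA via RT-PCR + capillary electrophoresis, fluorescence; activity fit upward relative to DMSO control.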
# Chain of Hepatocyte nuclear factor 4-alpha (Homo sapiens) (P41235 whole entry, looked up): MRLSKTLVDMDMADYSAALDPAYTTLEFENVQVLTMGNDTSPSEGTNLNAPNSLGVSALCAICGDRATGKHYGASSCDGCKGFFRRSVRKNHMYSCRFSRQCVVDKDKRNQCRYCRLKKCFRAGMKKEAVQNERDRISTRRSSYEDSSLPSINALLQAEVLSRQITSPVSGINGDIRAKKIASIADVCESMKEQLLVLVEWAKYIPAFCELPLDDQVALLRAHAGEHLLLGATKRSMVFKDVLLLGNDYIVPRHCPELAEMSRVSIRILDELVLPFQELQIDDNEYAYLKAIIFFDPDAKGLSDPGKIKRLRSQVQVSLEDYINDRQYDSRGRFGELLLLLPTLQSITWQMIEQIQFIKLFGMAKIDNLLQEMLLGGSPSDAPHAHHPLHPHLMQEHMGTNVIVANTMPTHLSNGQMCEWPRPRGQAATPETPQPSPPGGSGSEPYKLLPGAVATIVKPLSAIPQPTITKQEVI
row,Compound,outcome
1,CC1CCC(=O)O1 (centres undefined),inactive
2,COc1cc(OC)c(OC)cc1C=O,inactive
3,COCC(=O)N(c1c(C)cccc1C)N1CCOC1=O,inactive
4,CC[N+](=O)[O-],inactive
5,[Cl-].[Cl-].[Cl-].[Yb+3],inactive
6,CC(C)(O)C#N,inactive
7,O=S(=O)(c1ccccc1)c1ccccc1,inactive
8,CC1(C)C(=O)NC(=O)NC1=O,inactive
9,CC(=O)/C=C/c1ccccc1,inactive
10,N#CC(c1ccccc1)c1ccccc1,inactive

# Tested on: not listed separately
# Test: ATG_M_06_TRANS: Attagene TRANS-FACTORIAL HepG2 Assay for M06 Transcription Factor (Internal Marker) (AID 2282983);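 also: reporter transcript level by RT-PCR then capillary electrophoresis fluorescence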
# Settings: HepG2 Attagene TRANS M06 internal marker reporter
# In short: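 mRNA levels of a reporter transcript, quantified as FAM fluorescence on capillary electrophoresis, served as readout. HepG2 cells expressing exogenous GAL4-chimera reporter constructs were exposed for 24 h. Gain of signal over DMSO was evaluated.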
row,Compound,outcome
1,O=C1C(Cl)=C(Cl)C(=O)C(Cl)=C1Cl,inactive
2,N#CCCCCC#N,inactive
3,CC(C)c1ccc(O)cc1,inactive
4,C[N+](C)(C)CC(=O)[O-],inactive
5,CC(C)(c1cc(Cl)c(O)c(Cl)c1)c1cc(Cl)c(O)c(Cl)c1,inactive
6,O=C(NCNC(=O)NC1C(=O)NC(=O)N1CO)NC1C(=O)NC(=O)N1CO (centres undefined),inactive
7,[N-]=[N+]=CC(=O)OC[C@H](N)C(=O)O,inactive
8,CC(C)CCCCCCCOP(=O)(Oc1ccccc1)Oc1ccccc1,inactive
9,CCC1CCC(=O)O1 (centres undefined),inactive
10,C=COCCCl,inactive
11,CC[N+](=O)[O-],inactive
12,CC(Cc1ccc(C(C)(C)C)cc1)CN1C[C@@H](C)O[C@@H](C)C1 (some centres undefined),inactive
13,CCOC(=O)N(C)N=O,inactive
14,O=CNC(N1CCN(C(NC=O)C(Cl)(Cl)Cl)CC1)C(Cl)(Cl)Cl (centres undefined),inactive
15,CCC[N+](=O)[O-],inactive
16,CC(C)(O)C#N,inactive
17,S=c1[nH]c2ccccc2[nH]1,inactive
18,CCCCCc1cc(O)cc(O)c1,inactive
19,c1ccc(Nc2ccc3ccccc3c2)cc1,inactive
